# Over roughly 33,000 sequences, “E-score (-0.5 to 0.5)” has its median near -0.011; the highest 2% begin near 0.28. For the sample, the highest values were picked, then their nearest neighbours and some sequences at random.
# Molecular target: T1, Gcr1 (UniProt P07261)
# T1 sequence: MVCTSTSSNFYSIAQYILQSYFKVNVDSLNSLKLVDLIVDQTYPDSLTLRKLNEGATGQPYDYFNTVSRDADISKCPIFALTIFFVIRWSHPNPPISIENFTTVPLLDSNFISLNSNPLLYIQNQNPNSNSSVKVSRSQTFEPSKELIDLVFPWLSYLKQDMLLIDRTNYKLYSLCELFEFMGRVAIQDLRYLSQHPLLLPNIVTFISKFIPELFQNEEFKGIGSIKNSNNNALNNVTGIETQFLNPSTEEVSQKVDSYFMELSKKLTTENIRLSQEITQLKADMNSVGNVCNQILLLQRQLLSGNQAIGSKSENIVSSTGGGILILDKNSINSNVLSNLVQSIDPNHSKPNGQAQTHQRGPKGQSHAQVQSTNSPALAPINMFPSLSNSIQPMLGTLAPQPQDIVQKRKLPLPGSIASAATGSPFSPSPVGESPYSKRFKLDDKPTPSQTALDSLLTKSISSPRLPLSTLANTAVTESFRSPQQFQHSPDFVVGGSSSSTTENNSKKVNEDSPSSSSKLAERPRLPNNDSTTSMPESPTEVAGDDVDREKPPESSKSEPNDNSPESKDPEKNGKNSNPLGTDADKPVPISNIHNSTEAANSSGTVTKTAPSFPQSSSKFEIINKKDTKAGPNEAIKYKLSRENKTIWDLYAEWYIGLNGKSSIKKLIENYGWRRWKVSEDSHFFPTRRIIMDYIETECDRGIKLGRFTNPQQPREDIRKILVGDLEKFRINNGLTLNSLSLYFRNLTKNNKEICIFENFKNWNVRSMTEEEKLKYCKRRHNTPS
# Assay: PBM E-score (8-mer binding enrichment) (E-score (-0.5 to 0.5)); higher = stronger / more preferred TF binding
# Details: protein concentration: 100 nM; construct: GST-full length
# Procedure, shortened: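 Yeast transcription factors carrying a GST tag, as full-length proteins or DNA-binding domains, were produced by PURExpress in vitro transcription/translation. About 100-200 nM protein was applied to universal all-10-mer Agilent arrays, double-stranded by primer extension on fresh or once-stripped slides. Bound protein was detected with fluorescent anti-GST, and scans were normalised with masliner. The Universal PBM Analysis Suite gave each ungapped eight-base word, pooled with its reverse complement, an E-score, a modified Wilcoxon-Mann-Whitney statistic.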
row,Sequence,PBM E-score
1,AATCAGAC,0.0464
2,GCCCAAAC,0.111
3,CGGCTCAA,0.00705
4,ACAGACAA,0.0204
5,AGTCTGTA,-0.152
6,CATTTAAA,0.287
7,ACAGGAAA,0.125
8,AAAGCCGC,0.0398
9,TGTAGCAA,-0.0217
10,GCACCCCA,0.241
11,CAACTTAC,-0.127
12,AAGCAGCT,0.33
13,GAAAACCA,0.084
14,GAAGCTAA,0.312
15,CACCCGGA,0.136
16,CGAGGGTC,-0.166
17,ACTCCCTA,-0.0517
18,AGTTCCTG,0.0262
19,CGTAGAAG,0.275
20,ACGAAGCA,-0.12
21,CGTGAACG,0.0112
22,ATTATCCG,0.00436
23,AATTTGGA,0.263
24,AGACGAAG,0.335
25,GAGGATGC,0.423

row,Sequence,PBM E-score
1,AGCTGCCC,0.217
2,CGAGCCAC,-0.116
3,GGGCTCAC,-0.096
4,AGGTTCCA,0.327
5,GTACTGGA,0.235
6,CGCATCCG,0.221
7,GGTGTTCA,0.106
8,CGGGGCCC,0.219
9,AAGGACGC,0.256
10,AGTGCGCG,-0.037
11,AGACGCCC,0.259
12,ACCATCCT,0.0586
13,CATCAACA,0.015
14,ATAATTAA,0.134
15,ATTCCTGG,0.165
16,AGGAGCCC,0.294
17,AATAGATC,-0.0063
18,CGTGGAAA,0.0989
19,TCCCTACA,0.00308
20,CGTATCTC,0.0698
21,AAAGCCTC,-0.0619
22,AGGGCGTC,0.26
23,CGGGACCA,0.00102
24,AGTGGAAT,0.39
25,ACGGCGCA,-0.265

row,Sequence,PBM E-score
1,AAGAGAGC,-0.276
2,ACCGGAGG,-0.09
3,ATTTGGGG,0.23
4,GATCCCAC,0.235
5,TATTGGAA,0.288
6,TACAGATA,-0.0799
7,CGGCCCCC,0.0724
8,CCATACTA,0.0399
9,CCCCTCAA,-0.118
10,CTTCCGAC,-0.00712
11,GCAGGAAC,-0.0184
12,CCAGGCCG,-0.117
13,ATGGTGCC,0.227
14,ACGCGTCT,0.155
15,CTGGGTGC,0.244
16,AGCGTCTC,0.22
17,AATGGTGG,-0.00912
18,GCCCTGTA,0.0785
19,CAGGCAGG,-0.143
20,AGGCGTCC,0.387
21,CTATCCCA,-0.0348
22,TGGAACAA,-0.0703
23,CCTCGAGC,-0.102
24,AAGCAGCA,-0.176
25,ACTTCCCA,0.0658

row,Sequence,PBM E-score
1,CAACCCAG,0.00319
2,CCTGGTCG,-0.127
3,CCCAGAAA,0.283
4,AAGTGGAA,0.41
5,GAGCGTCA,0.0398
6,GCATCTCA,0.139
7,ATTTCCAA,0.0988
8,GCTACCAA,0.179
9,CAGAATCC,0.161
10,CGGGAGCA,-0.109
11,GCGAGCGC,-0.0888
12,ATTAGTGG,0.388
13,GCCGCCAA,0.125
14,GGATTGAC,-0.0943
15,CTCATCAG,0.0338
16,GACGGCGC,-0.0687
17,CAGATAGG,0.0828
18,AGGGAAGA,-0.198
19,CTGTGGCA,0.0358
20,AATCTCGC,-0.0134
21,ATAGGAAT,0.27
22,CCAGCTTC,0.333
23,CGTACCGC,-0.162
24,GAGCACCC,0.329
25,GAAGCCCA,0.368

row,Sequence,PBM E-score
1,GAGGCGCA,0.0503
2,GCAGCTAA,0.329
3,CCCGAATA,0.334
4,GGGAACGA,-0.0791
5,GAGTTTCA,-0.0957
6,CCCGCTTA,0.161
7,CGCACCCG,0.0194
8,CGTTGCCA,0.0696
9,GGGCGCCA,0.403
10,CGTTCCCA,-0.0578
11,ATATATTA,0.0581
12,CATTCCTA,-0.0304
13,AAAGTTAA,0.0767
14,ACGAACCT,-0.0495
15,CGGAATAA,-0.168
16,AGGAGCCA,0.214
17,AAAAGTGG,0.381
18,GAGTGGAA,0.316
19,AAGATGCC,0.31
20,GAACAACC,-0.0951
21,AGGTTGCG,0.136
22,GTACAAAA,-0.0647
23,ACGGGAAT,0.111
24,GCATCCAA,0.366
25,TATAGGAA,0.318

row,Sequence,PBM E-score
1,AAGAAAAA,0.164
2,GATGCCAA,0.351
3,CCGTCCAA,0.13
4,AGGCTTCC,0.436
5,GCGCCTAC,0.256
6,ACTGCAAG,-0.185
7,ACAGCCGC,-0.0946
8,ACAAGACC,-0.0386
9,AGACGAAT,0.0336
10,CAGGATGA,0.0175
11,CCCTCCGG,-0.0226
12,ATAGCTTC,0.249
13,ACTGGATC,0.316
14,ACGCGCCC,0.352
15,CTAGCATC,0.315
16,TACACAGA,-0.106
17,CCGGCAGC,0.292
18,GTCCACTA,0.334
19,AACACCGT,-0.132
20,CCCGGGAC,0.21
21,ATTAGTGC,-0.00168
22,CGCTTTCA,-0.00233
23,AGTCCAGA,-0.0665
24,ACAGACAT,-0.144
25,AACATTTC,-0.0184

row,Sequence,PBM E-score
1,CCTGGAAC,-0.0042
2,ATGCCGGA,0.215
3,TGAAGCCA,-0.0656
4,ACATTGCT,0.0699
5,AGCAGGAC,-0.0439
6,CGTATAAA,0.32
7,CGGTGCAC,-0.105
8,TGAGTCCA,0.146
9,CCTCAGAC,-0.19
10,AGGCCTAG,-0.214
11,GAATGGCA,-0.0438
12,GGGTTCAA,-0.101
13,AGGTATCC,0.28
14,ACTGTCTC,-0.0499
15,ATATACTA,0.174
16,CAAAGGAC,-0.127
17,CGTTCCCC,-0.0544
18,AAAGTGGC,0.295
19,GAATTCCA,0.369
20,AGGCTATC,-0.243
21,CGCAATTC,0.0283
22,CGTGCTGA,-0.14
23,GCTGCCAA,0.31
